# Laboratory results: ChEMBL document CHEMBL3988442, “University of Dundee, Small-Polar-MMV Screening Library” (2021)
# The whole screen tested about 69,000 compounds, of which about 1,000 (1.4%) showed an effect of 50% or more. The sample holds strong results, similar compounds and a random draw of the others, so the mix is not that of the screen.
# System: Leishmania donovani
# Experiment: Leishmania intramacrophage assay
# Assay type: functional, organism-based
# Parameters: scale not given: in the data most compounds retested in dose-response had high values
smiles,measurement,setting,value
Cc1nc(C)n(CC2CCCN(Cc3ccc(C(N)=O)cc3)C2)n1 (centres undefined),Percent Effect,"30 µM, 30.03 µM",-3.523%
Cc1ccc(F)c2c1N(C(=O)c1cn(CC(=O)N(C)C)nn1)CCC2,Percent Effect,"30.3 µM, […]",-28.86%
CCCSCC(=O)NS(=O)(=O)c1ccc2c(c1)OCCO2,Percent Effect,"30 µM, 30.03 µM",12.46%
O=C(O)C(F)(F)F.O=C(O)C(F)(F)F.c1c(CN2CCCC2)nc2n1CCN(C1CCOCC1)C2,Percent Effect,"30.3 µM, […]",25.13%
CC(C)NC(=O)C1(Cc2ccccc2-c2ccccc2)CCCNC1 (centres undefined),Percent Effect,"30.3 µM, […]",40.16%
Cc1ccc(-c2ccccc2CC2(C(=O)NC(C)C)CCCNC2)cc1 (centres undefined),Percent Effect,"30.3 µM, […]",53.92%
CC(C)NC(=O)C1(Cc2ccccc2-c2cncnc2)CCCNC1 (centres undefined),Percent Effect,"30.3 µM, […]",16.97%
CC(C)(C)C(O)CN1CCN(C(=O)c2cccc3ncccc23)CC1 (centres undefined),Percent Effect,"30 µM, 30.03 µM",14.67%
Cc1cc(NCc2cn(C)nc2-c2cccnc2)n(C)n1,Percent Effect,"30.3 µM, […]",-18.07%
O=C1NCCCc2[nH]c(-c3nc(C4CC4)no3)nc21,Percent Effect,"30.3 µM, […]",0.06758%
Oc1cc(CCC2CCCCN2)cc(-c2cccnc2)c1 (centres undefined),Percent Effect,"30.3 µM, […]",51.21%
Oc1cc(CCC2CCCCN2)cc(-c2ccncc2)c1 (centres undefined),Percent Effect,"30 µM, 30.03 µM",12.39%
Nc1ccc(-c2cc(O)cc(CCC3CCCCN3)c2)cn1 (centres undefined),Percent Effect,"30.3 µM, […]",30.15%
CC[C@@H](C)[C@H](NC(=O)NC1CCS(=O)(=O)C1)C(=O)NCc1ccncc1 (some centres undefined),Percent Effect,"30.3 µM, […]",-5.4%
CNC(=O)CN(C)S(=O)(=O)c1c(Br)cc2[nH]c(=O)oc2c1Cl,Percent Effect,"30.3 µM, […]",30.57%
COC(=O)C(C)CN(C)S(=O)(=O)c1c(Br)cc2[nH]c(=O)oc2c1Cl (centres undefined),Percent Effect,"30.3 µM, […]",53.15%
CCNC(=O)CN(CC)S(=O)(=O)c1c(Br)cc2[nH]c(=O)oc2c1Cl,Percent Effect,"30.3 µM, […]",26.48%
COc1cc(OC)c(-c2nc3c([nH]2)c(C2CC2)nn3C)cc1OC,Percent Effect,"30.3 µM, […]",40.91%
CC(C)c1ncncc1C(=O)NCCN1CCOCC1,Percent Effect,"30.3 µM, […]",-51.02%
Cc1ccc(C(=O)Nc2cc(C(C)C)n[nH]2)cn1,Percent Effect,"30 µM, 30.03 µM",-3.681%
CC(C)c1cc(NC(=O)c2ccncc2)[nH]n1,Percent Effect,30 µM,-9.457%
CC(C)c1cc(NC(=O)c2cccnc2)[nH]n1,Percent Effect,30 µM,2.786%
CC(C)c1cc(NC(=O)c2ccc(C(=O)NC(C)(C)C)cc2)[nH]n1,Percent Effect,"30 µM, 30.03 µM",58.67%
Cc1ccc(CC(=O)Nc2cc(C(C)C)n[nH]2)cn1,Percent Effect,30 µM,62.25%
CC(C)c1cc(NC(=O)c2ccc([S+]([O-])C(C)C)cc2)[nH]n1 (centres undefined),Percent Effect,30 µM,33.29%
CC(=O)N1CCC(NC(=O)Cc2nc3nc(C)cc(C)n3n2)CC1,Percent Effect,"30.3 µM, […]",9.867%
O=C(c1ccc(CN2CCCCC2)cc1)N1Cc2cnn(CCO)c2C1,Percent Effect,"30.3 µM, […]",4.685%
COCCNC(=O)Nc1ccc(-c2nc(C(C)C)no2)cc1,Percent Effect,"30.3 µM, […]",-5.463%
Cc1nn(C)c(C)c1C1CCCN1c1ncnc2c1CCC2 (centres undefined),Percent Effect,"30.3 µM, […]",30.84%
COc1c(C2CCCN2c2ncnc3c2CCC3)c(C)nn1C (centres undefined),Percent Effect,"30.3 µM, […]",55.59%
Cc1nn(C)c(Cl)c1C1CCCN1c1ncnc2c1CCC2 (centres undefined),Percent Effect,"30.3 µM, […]",-27.23%
O=C(CN1CCSCC1c1ccccc1)N1CCCC1 (centres undefined),Percent Effect,"30.3 µM, […]",-14.01%
O=c1ccc(-c2cccs2)nn1CN1CCCCCC1,Percent Effect,"30 µM, 30.03 µM",13.2%
Cc1cc(N2CCC(O)(CN(C)C)C2)c2cc3c(cc2n1)OCO3 (centres undefined),Percent Effect,"30.3 µM, […]",-1.24%
Cn1cc(CN2Cc3cn(C)nc3C(COCC3CC3)C2)cn1 (centres undefined),Percent Effect,"30.3 µM, […]",53.65%
Cn1cc2c(n1)C(COCC1CC1)CN(Cc1ccsc1)C2 (centres undefined),Percent Effect,"30.3 µM, […]",-18.37%
COc1ccc(CN2Cc3cn(C)nc3C(COCC3CC3)C2)cc1 (centres undefined),Percent Effect,"30.3 µM, […]",16.82%
CCN(CC1CCOC1)C(=O)Nc1ccc(N2CCCC2)nc1 (centres undefined),Percent Effect,"30 µM, 30.03 µM",21.14%
COCCN(Cc1cnn(C)c1)C(=O)C1CCCN(C2CCOCC2)C1 (centres undefined),Percent Effect,"30.3 µM, […]",2.022%
CC(C)c1nnc2n1CCN(C(=O)CN1Cc3ccccc3C1=O)C2,Percent Effect,"30 µM, 30.03 µM",-6.489%
COc1cccc(NC(=O)CNc2ccc(C(=O)N(C)C)c(Cl)c2)c1,Percent Effect,"30.3 µM, […]",28.32%
CC(CC(=O)Nc1ccc(C(=O)N(C)C)c(Cl)c1)n1cccc1 (centres undefined),Percent Effect,"30.3 µM, […]",51.53%
CC(C)CNC(=O)c1ccc(NC(=O)NC(C)C)cc1Cl,Percent Effect,"30.3 µM, […]",-0.4257%
CCCN1CCCCC1C(=O)Nc1ccc(-c2nnc[nH]2)cc1 (centres undefined),Percent Effect,"30.3 µM, […]",6.317%
CC(C)N(CC(=O)Nc1ccc(Br)cc1Cl)Cc1cccnc1,Percent Effect,"30.3 µM, […]",0.9398%
Cc1ccnc(CNC(=O)C2CC(=O)N(CCN(C)C)C2)c1 (centres undefined),Percent Effect,"30.3 µM, […]",7.855%
CN(C)c1nccc(C2CCCCN2Cc2cnn3cccnc23)n1 (centres undefined),Percent Effect,"30.3 µM, […]",15.49%
c1cnc2c(CN3CCCCC3c3ccncn3)cnn2c1 (centres undefined),Percent Effect,"30.3 µM, […]",9.705%
CNc1nccc(C2CCCCN2Cc2cnn3cccnc23)n1 (centres undefined),Percent Effect,"30.3 µM, […]",53.78%
Cc1csc2c(=O)n(CCN3CCC(c4ccccc4)CC3)cnc12,Percent Effect,"30.3 µM, […]",-32.46%
Cc1nccn1CCCN1CCCC(c2nccn2C)C1 (centres undefined),Percent Effect,"30.3 µM, […]",28.64%
Cc1nccn1CCCN1CCCC(c2ccccc2)C1 (centres undefined),Percent Effect,"30.3 µM, […]",72.11%
Cc1nccn1CCCN1CCCC(c2nccn2CC2CCC2)C1 (centres undefined),Percent Effect,"30.3 µM, […]",28.26%
Cc1cnn(CCNCc2c(C)nn(-c3ccccc3)c2C)c1,Percent Effect,"30.3 µM, […]",-2.378%
CC(C)c1nc(C(=O)N2C[C@H](C(C)C)[C@@H](N)C2)cs1,Percent Effect,"30.3 µM, […]",39.61%
COCCn1nc(C(=O)N2CCN(C)CC2C)ccc1=O (centres undefined),Percent Effect,"30.3 µM, […]",4.243%
CCCc1nnsc1C(=O)NCC1CCN(c2ccccn2)CC1,Percent Effect,"30 µM, 30.03 µM",33.4%
CCCc1nnsc1C(=O)NCC1CCN(c2ncccn2)CC1,Percent Effect,"30.3 µM, […]",10.89%
Cc1nnsc1C(=O)NCC1CCN(c2ccccn2)CC1,Percent Effect,"30.3 µM, […]",51.71%
COCC(C)NC(=O)c1cc(C)n(-c2cccc(OC)c2)c1C (centres undefined),Percent Effect,30 µM,9.783%
CCNc1cc2c(nn1)CCN(C(=O)c1ccsc1)C2,Percent Effect,30 µM,18.6%
COCc1ccc(CNC(=O)C2=NN(c3ccccc3)C(=O)CN2)cc1,Percent Effect,"30 µM, 30.03 µM",41.01%
COc1ccc(C)cc1CNC(=O)C1=NN(c2ccccc2)C(=O)CN1,Percent Effect,"30.3 µM, […]",34.24%
COc1ccc(CNC(=O)C2=NN(c3ccc(C)cc3)C(=O)CN2)cc1,Percent Effect,"30.3 µM, […]",51.58%
COc1ccccc1CNC(=O)C1=NN(c2ccc(C)cc2)C(=O)CN1,Percent Effect,"30 µM, 30.03 µM",61.91%
COc1ncccc1CNC(=O)C1=NN(c2ccccc2)C(=O)CN1,Percent Effect,"30.3 µM, […]",-11.09%
N#Cc1ccc(CNC(=O)C2=NN(c3ccccc3)C(=O)CN2)cc1,Percent Effect,"30.3 µM, […]",17.15%
O=C(O)C(F)(F)F.O=C(c1cscn1)N1CCCC2(CCN2Cc2cccc(F)c2)C1 (centres undefined),Percent Effect,"30.3 µM, […]",40.36%
Cc1cnc(CN2CCN(c3nc(C)cs3)C(C)C2)cn1 (centres undefined),Percent Effect,"30.3 µM, […]",-40.38%
Cc1nc(N)ncc1C(=O)N1CCCC(CCc2ccc(F)c(F)c2)C1 (centres undefined),Percent Effect,"30.3 µM, […]",6.718%
Cc1nc2c(c(NCCc3nc4c(s3)CCCC4)n1)CCNCC2,Percent Effect,"30.3 µM, […]",49.04%
CCN(c1ccc(C(=O)NCCCN2CCOCC2)cc1)S(=O)(=O)CC,Percent Effect,"30 µM, 30.03 µM",0.6611%
COCCCN1CC2(CCCCN2C(C)=O)CC1=O (centres undefined),Percent Effect,"30.3 µM, […]",13.42%
N#CC1(C(=O)N2CCOC(c3ccc(F)cc3)C2)CCCCC1 (centres undefined),Percent Effect,"30.3 µM, […]",33.91%
CCc1c(C(=O)N2CCN(C)[C@@H]3CS(=O)(=O)C[C@@H]32)[nH]c2ccccc12,Percent Effect,"30.3 µM, […]",-15.51%
CC1c2ncc(COCC3CC3)n2CCN1C.O=C(O)C(F)(F)F (centres undefined),Percent Effect,"30.3 µM, […]",11.79%
Cc1ncoc1C(=O)N1CCOC(CCCC(C)C)C1 (centres undefined),Percent Effect,"30.3 µM, […]",-28.53%
COc1ccccc1C1(CNc2snc(Cl)c2C#N)CCOCC1,Percent Effect,"30.3 µM, […]",-16.98%
Cc1cc(N2CCC(O)CC2)nc(C)n1,Percent Effect,"30.3 µM, […]",1.581%
CS(=O)(=O)NCc1cn2c(n1)CN(Cc1cccnc1)CC2.O=C(O)C(F)(F)F.O=C(O)C(F)(F)F,Percent Effect,"30.3 µM, […]",33.92%
COc1cccc(Nc2nc(N3CCCC3)nc3c2CNCC3)c1.Cl,Percent Effect,"30.3 µM, […]",98.87%
O=C(O)C1CN(c2cncc(Cc3ccccc3)n2)C1,Percent Effect,"30.3 µM, […]",57.22%
CSCC[C@H](N)c1nnc(SCc2cc(C)ccc2C)o1.Cl,Percent Effect,"30.3 µM, […]",51.5%
O=C(c1cccnc1O)N1CCCN(c2cccnn2)CC1,Percent Effect,"30.3 µM, […]",3.038%
C/N=C1\c2cc3cc(OC)ccc3n2CCN1Cc1ccccc1.O=C(O)C(F)(F)F,Percent Effect,"30.3 µM, […]",57.81%
C1Cc2nc(CCNc3nc(C4CC4)nc4c3CCNCC4)sc2C1,Percent Effect,"30.3 µM, […]",95.48%
CN1CCN(c2ncc3c(=O)n(-c4cccc(F)c4)c(=O)[nH]c3n2)CC1,Percent Effect,"30 µM, 30.03 µM",19.86%
Cl.NCC(=O)N1CCC(c2ccnc(Nc3cc(C(F)(F)F)ccn3)n2)C1 (centres undefined),Percent Effect,"30.3 µM, […]",77.96%
Cc1cnc(C(=O)N2CCCC3(CCN(c4cnn(C)c4)C3=O)C2)cn1 (centres undefined),Percent Effect,"30.3 µM, […]",-31.28%
CC(c1ccco1)N(C(=O)Cn1nc2n(c1=O)CCCCC2)C1CC1 (centres undefined),Percent Effect,"30.3 µM, […]",-5.38%
COc1cccc2c1OCC(CNc1cc(N)nc(SC)n1)C2 (centres undefined),Percent Effect,"30.3 µM, […]",21.08%
CC(C)CN1C[C@H]2N(c3ncccn3)CCC[C@@]2(C(=O)NCC2CC2)C1,Percent Effect,"30.3 µM, […]",11.67%
Cl.c1cc(CC2CCCNC2)nc(NCCc2cnccn2)c1 (centres undefined),Percent Effect,"30.3 µM, […]",2.895%
O=C(c1nc(N2CCCC2)ncc1Cl)N1CCN(Cc2ccsc2)CC1,Percent Effect,"30.3 µM, […]",1.991%
Cc1nccn1CCN(C)c1nc(-c2cccnc2)nc2c1CCNC2,Percent Effect,"30.3 µM, […]",20.05%
COC(=O)C(C)N1CCCc2cc(OC)ccc2C1 (centres undefined),Percent Effect,"30.3 µM, […]",8.236%
Cc1nn(CCC#N)c(C)c1CCC(=O)N(C)Cc1ccc(F)cc1F,Percent Effect,"30.3 µM, […]",2.715%
Cc1cccc2c1N(C)C(=O)C21CC(=O)Nc2c1cnn2C(C)(C)C (centres undefined),Percent Effect,"30.3 µM, […]",-18.37%
CCOC(=O)c1ccc(S(=O)(=O)NCc2cccnc2N(C)C)cc1,Percent Effect,30 µM,21.62%
CCOc1ccc(S(=O)(=O)NCc2cccnc2N(C)C)cc1,Percent Effect,"30 µM, 30.03 µM",61.25%
CN(C)c1ncccc1CNS(=O)(=O)c1ccc(F)c(F)c1,Percent Effect,30 µM,32.33%
CN(C)c1ncccc1CNS(=O)(=O)c1cc(F)cc(F)c1,Percent Effect,30 µM,13.05%
COc1ccc(S(=O)(=O)NCc2cccnc2N(C)C)cc1,Percent Effect,30 µM,27.65%
COc1ccc(S(=O)(=O)NCc2cccnc2N(C)C)cc1F,Percent Effect,"30 µM, 30.03 µM",58.31%
